Measurements taken from PubChem BioAssay AID1159580 (chemical genetic matrix, 2015).
Among all 5,500 compounds or so, about 2,000 (36%) were called active. Not shown: some 18% with an inconclusive outcome. Cut-off read from the data, not from the text of the source: active = normalized growth mostly below about 0.91 (no sharp cut-off); inconclusive = no clear call, values can overlap the other calls; inactive = mostly above about 0.92. Some of the results follow.

Assay: chemical genetic growth profiling, strain panel (AID 1159580);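 note: tested at 20 µM; growth read once vehicle control cultures reached saturation at 30 °C; 1 = growth at the plate median or of vehicle wells; lower values mean less growth of the strain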
Conditions: growth OD

Measured: normalized growth

Cc1nn(C)c(C)c1NS(=O)(=O)c1cc(Cl)sc1Cl
inactive: S. cerevisiae deletion strains, locus YAL013W, strain DEP1, active compounds read low 1 | S. cerevisiae deletion strains, locus YBR229C, strain ROT2, active compounds read low 1.03 | S. cerevisiae deletion strains, locus YDL101C, strain DUN1, active compounds read low 1.05 | S. cerevisiae deletion strains, locus YDL134C, strain PPH21, active compounds read low 1.02 | S. cerevisiae deletion strains, locus YDR150W, strain NUM1, active compounds read low 0.956 | S. cerevisiae deletion strains, locus YEL061C, strain CIN8, active compounds read low 1.03 | S. cerevisiae deletion strains, locus YGR078C, strain PAC10, active compounds read low 1.01 | S. cerevisiae deletion strains, locus YHR030C, strain SLT2, active compounds read low 1.04 | S. cerevisiae deletion strains, locus YHR087W, strain rtc3, active compounds read low 1.03 | S. cerevisiae deletion strains, locus YJL187C, strain SWE1, active compounds read low 1.02 | S. cerevisiae deletion strains, locus YJR043C, strain POL32, active compounds read low 1.01 | S. cerevisiae deletion strains, locus YJR075W, strain HOC1, active compounds read low 1.02 | S. cerevisiae deletion strains, locus YLR039C, strain RIC1, active compounds read low 1 | S. cerevisiae deletion strains, locus YLR058C, strain SHM2 (second series), active compounds read low 1.03 | S. cerevisiae deletion strains, locus YLR085C, strain ARP6, active compounds read low 1.03 | S. cerevisiae deletion strains, locus YLR262C, strain YPT6, active compounds read low 0.993 | S. cerevisiae deletion strains, locus YML094W, strain GIM5, active compounds read low 1.01 | S. cerevisiae deletion strains, locus YMR219W, strain ESC1, active compounds read low 1.01 | S. cerevisiae deletion strains, locus YMR263W, strain SAP30, active compounds read low 0.914 | S. cerevisiae deletion strains, locus YNL153C, strain GIM3, active compounds read low 1.04 | S. cerevisiae deletion strains, locus YNL298W, strain CLA4 (second series), active compounds read low 1.04 | S. cerevisiae deletion strains, locus YNL322C, strain KRE1, active compounds read low 1.01 | S. cerevisiae deletion strains, locus YNR030W, strain Alg12, active compounds read low 1.01 | S. cerevisiae deletion strains, locus YPL055C, strain LGE1, active compounds read low 1.01 | S. cerevisiae deletion strains, locus YPL241C, strain CIN2, active compounds read low 1.01 | S. cerevisiae deletion strains, locus YPR135W, strain CTF4, active compounds read low 1.14 | S. cerevisiae strains, strain wild type, active compounds read low 1.02
